Test results as given in publication PMC5540273 (PLoS ONE, 2017).

Columns and labels:
Settings in all cases: concentration: 1 μM, replicates: in singlicate; n = 1
MYO3B = tested on: MYO3B
NDR1 = tested on: T1, NDR1
T1 construct: gene STK38

NDR2 = tested on: NDR2
NEK10 = tested on: NEK10
NEK11 = tested on: NEK11
NEK1 = tested on: NEK1
NEK2 = tested on: NEK2
NEK3 = tested on: NEK3
NEK4 = tested on: NEK4
NEK5 = tested on: NEK5
NEK6 = tested on: NEK6
NEK7 = tested on: NEK7
NEK9 = tested on: NEK9
NIK = tested on: T2, NIK
T2 construct: gene MAP3K14

NIM1 = tested on: T3, NIM1
T3 construct: gene MGC42105

NLK = tested on: NLK
OSR1 = tested on: T4, OSR1
T4 construct: gene OXSR1

PAK1 = tested on: PAK1
PAK2 = tested on: PAK2
PAK3 = tested on: PAK3
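Note: KINOMEscan kinase panel screen.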

Row | Compound | %Inh (MYO3B) [%] | %Inh (NDR1) [%] | %Inh (NDR2) [%] | %Inh (NEK10) [%] | %Inh (NEK11) [%] | %Inh (NEK1) [%] | %Inh (NEK2) [%] | %Inh (NEK3) [%] | %Inh (NEK4) [%] | %Inh (NEK5) [%] | %Inh (NEK6) [%] | %Inh (NEK7) [%] | %Inh (NEK9) [%] | %Inh (NIK) [%] | %Inh (NIM1) [%] | %Inh (NLK) [%] | %Inh (OSR1) [%] | %Inh (PAK1) [%] | %Inh (PAK2) [%] | %Inh (PAK3) [%]
1 | O=c1cc(N2CCOCC2)nc2n(Cc3cccc(F)c3)ccn12 [GSK2297430] | 0 | 0 | 0 | 24 | 0 | 0 | 0 | 0 | 0 | 0 | 0 | 0 | 7 | 7 | 0 | 0 | 1 | 18 | 9 | 79
2 | COc1cc2ncn(-c3cc(OCc4sccc4Cl)c(C(N)=O)s3)c2cc1OC [GSK448459] | 0 | 0 | 0 | 0 | 0 | 13 | 97.1 | 4 | 0 | 11 | 0 | 0 | 0 | 22 | 30 | 0 | 11 | 17 | 10 | 20
3 | N#Cc1ccc(-c2cc(-c3c[nH]nc3-c3ccccn3)ccn2)cc1 [GW693028] | 0 | 14 | 0 | 11 | 5 | 0 | 0 | 8 | 20 | 5 | 0 | 0 | 0 | 18 | 35 | 16 | 4 | 8 | 9 | 0
4 | COc1ccc(CNC(=O)NC2CCN(c3ccnc(Nc4ccc(OC)cc4)n3)C2)cc1 (stereo not drawn) [GSK1379727] | 0 | 0 | 42 | 15 | 11 | 0 | 0 | 8 | 12 | 13 | 0 | 0 | 6 | 17 | 33 | 24 | 0 | 0 | 0 | 0
5 | COc1ccc(Nc2nccc(N3CCC(NC(=O)Nc4cc(C)ccc4C)C3)n2)cc1 (stereo not drawn) [GSK1379741] | 0 | 7 | 0 | 1 | 20 | 0 | 0 | 0 | 0 | 6 | 0 | 0 | 9 | 7 | 7 | 35 | 1 | 7 | 0 | 0
6 | CCn1cnc2c(N)ncnc21 [GW345098] | 0 | 15 | 8 | 39 | 0 | 0 | 13 | 3 | 12 | 10 | 29 | 14 | 0 | 6 | 0 | 37 | 0 | 9 | 0 | 58
7 | CC(C)(C)n1cnc2c(N)ncnc21 [SKF-97359] | 5 | 0 | 0 | 12 | 14 | 0 | 0 | 42 | 0 | 0 | 0 | 0 | 0 | 33 | 17 | 2 | 0 | 0 | 0 | 0
8 | Fc1ccc(-c2nn3c(OCC(F)(F)F)cccc3c2-c2ccncc2)cc1 [GW514784] | 0 | 11 | 44 | 11 | 44 | 2 | 8 | 0 | 0 | 2 | 0 | 0 | 4 | 56 | 0 | 65 | 20 | 0 | 0 | 0
9 | O=C1Cc2cc(Nc3nc(NCc4cccc(S(=O)(=O)C(F)(F)F)c4)ncc3C(F)(F)F)ccc2N1 | 0 | 9 | 0 | 36 | 0 | 10 | 9 | 12 | 5 | 14 | 14 | 0 | 0 | 4 | 26 | 4 | 4 | 0 | 0 | 1
